Records with an inconclusive call do not appear. The source made the active and inactive calls. The call rests on the fitted dose curve; in most records, active means well fitted curve in either direction with a large enough effect (not every such curve was filed as active); inconclusive means small, poorly fitted or top-dose-only effect, or another doubt; inactive means flat fitted curve, though single readings scatter.
experiment: AP1 Signaling Pathway (AID 357); conditions: ME-180 (cervical carcinoma) AP-1-bla reporter, EGF-induced, beta-lactamase ratio, 5 h; at 17.2 µM (top of the series) unless noted
How it was run: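 AP-1-bla ME-180 cells, Opti-MEM + 0.5% dialyzed FBS, plated overnight 37 °C. Cpd titration + EC50 EGF, 5 h 37 °C. CCF4 2.5 h RT; ex 405, em 460/530 ratio → %activity, AC50.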
On the % scale 0 is the no-effect control and ±100 the full control effect.

Activity change, negative = inhibition, inactive:
O=C1CCC(=O)N1CN(C(=O)c1ccco1)c1ccc(Cl)c(Cl)c1 -6.31%
Cn1c(=O)c2c3c(sc2n2c(SCC(N)=O)nnc12)CC(C(C)(C)C)CC3 (stereo not given) -9.72%
CCCc1cc(=O)oc2c(C)c(O)c(CN3CCCCC3)cc12 6.18%
Cc1ccccc1N1C(=O)C2ON(c3ccccc3)C(c3ccncc3)C2C1=O (stereo not given) 5.78%
c1ccc(Cc2nn[nH]n2)cc1 7.13%
Cc1cc(=O)oc(C)c1C(=O)n1nc(C)c2c1C[C@@H]1[C@H]2C1(C)C -2.2%
CCCC1C(c2ccc(OC)cc2)C(C#N)(C#N)C2(C#N)CC1(N)NC2=O (stereo not given) 7.74%
CO[C@H]1C=CO[C@@]2(C)Oc3c(C)c(O)c4c(O)c(c(C=NN5CCN(C)CC5)c(O)c4c3C2=O)NC(=O)C(C)=CC=C[C@H](C)[C@H](O)[C@@H](C)[C@@H](O)[C@@H](C)[C@H](OC(C)=O)[C@@H]1C -3.11%
C=CCN1C(=O)CC(C(=O)NC)SC1=Nc1ccc(C(=O)OCC)cc1 (stereo not given) -3.69%
CC(=O)Nn1cnc2c(c1=O)C1(CCCC1)Cc1ccccc1-2 -8.59%
CC(=O)C1=C(O)C(=O)N(c2cccc(C(=O)O)c2)C1c1ccc(F)cc1 (stereo not given) 15.1%
CC(C)Cc1[nH]c(=O)c(C#N)c2c1CCCC2 3.62%
Cc1nc2c(c(=O)n1CC1CCCO1)c1nc3ccccc3nc1n2CCC(C)C (stereo not given) 6.32%
O=C1CCCN1c1ccc(S(=O)(=O)NCc2ccco2)cc1 1.18%
CC(C)N1CCc2c(sc(N)c2C#N)C1 5.12%
COCCCNc1nc2c(c(=O)n(C)c(=O)n2C)n1Cc1cccc(OC)c1 -8.39%
COc1c(O)ccc2cnn(-c3ccccc3C)c(=O)c12 12.5%
Cc1cc(C)n(C(=O)CSc2nc3ccccc3o2)n1 13.4%
c1csc(-c2nn3c(C4CCCCC4)nnc3s2)c1 -6.89%
CC1(C)Cc2c(c(-c3ccccc3)nc(N3CCCC3)c2C(N)=O)CO1 0.989%
COc1ccc(CCNC2CC(C)N(C)CC2C)cc1OC (stereo not given) 2.19%
CCOC(=O)CSc1nc(N2CCOCC2)c2c(c1C#N)CC(C)(C)N(C)C2 -8.24%
Cc1cc(C)cc(-n2c3nc4ccccc4nc3c3c(=O)n(Cc4ccco4)cnc32)c1 8.24%
CC(=O)C1=C(O)C(=O)N(c2cccc(C(=O)O)c2)C1c1ccccc1F (stereo not given) -4.91%
CCCCC(CCC(=O)Nc1ccc(C(=O)OC)cc1)C(=O)O (stereo not given) 9.55%
COc1ccc(C(=O)c2ccc(N3CCOCC3)cc2)c(OC)c1 -17.3%
COc1ccc(Cn2c(CCCO)nc3ccccc32)cc1OC -8.44%
COc1ccc(/C(O)=C2/C(=O)C(=O)N(CCN(C)C)C2c2ccccn2)cc1OC (stereo not given) 4.92%
CCCCCOc1ccccc1C(=O)NCCCC(=O)O 2.16%
CC1CN(C2CCN(C(=O)COc3ccccc3)CC2)CC(C)O1 (stereo not given) -6.79%
Clc1ccccc1-c1nnc2sc(-c3ccco3)nn12 -8.96%
Cn1c(OCc2cccnc2)nc2c1c(=O)n(Cc1ccc(Cl)cc1)c(=O)n2C -16.3%
O=C1C2ON(c3ccccc3)C(c3cccnc3)C2C(=O)N1c1ccccc1 (stereo not given) -5.35%
O=C(NCc1ccccn1)c1ccc(=O)oc1 5.8%
CCc1cccc(C)c1N(C(=O)Cn1c(=O)[nH]c2ccccc21)C(C)COC (stereo not given) -2.33%
Cn1c(=O)[nH]c(=O)c2c1nc(N(CCO)Cc1ccccc1)n2Cc1ccccc1Cl -1.99%
O=C1C2ON(c3ccccc3)C(c3ccncc3)C2C(=O)N1c1ccccc1 (stereo not given) -0.837%
O=S(=O)(/C=C/c1ccccc1)Nc1ccc2c(c1)OCO2 -20.8%
Cc1cc(C)n(CC2CC(=O)N(c3ccc(C)c(Cl)c3)C2=O)n1 (stereo not given) -6.66%
CN1C(=O)C2(c3ccccc31)C1CCCC=C1C(C#N)=C(N)C2(C#N)C#N (stereo not given) -21.4%
